Pf growth 48h – inhibits P. falciparum growth in the first generation, 48 h; AID 504832; Potency, µM (series often up to 28.7 µM), inactives show top-dose activity change, negative = inhibition, hits mostly inhibitors; 310,000 compounds, 5.9% hits; P. falciparum luciferase growth in erythrocytes, 48 h
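Parasite viability was followed by luminescence of a genomically integrated firefly luciferase. Cultures held 0.1% parasitemia at 2% hematocrit (final), incubated under 5% CO2 at 37 C.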
Pf growth 96h – P. falciparum growth inhibition at 96 hour, primary screen for plastid delayed-death inhibitors | P. falciparum luciferase reporter growth, 96 h | Potency, µM (titrated, usually from 28.7 µM), for the others: at the top dose activity change, negative = inhibition, hits mostly inhibitors | 320,000 compounds, 6.9% hits
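Infected RBCs, 2% Hct / 0.05% parasitemia final; luciferase-reporter P. falciparum; cpd 96 h, 37 C, 5% CO2; luciferase detection reagent; luminescence.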
AMA1 RON2 block – inhibitors of Plasmodium falciparum AMA1-RON2 interaction; AlphaScreen AMA1-biotinylated RON2 peptide binding; Potency, µM (titrated, usually from 58.2 µM), for inactives: at the top dose activity change, negative = inhibition, hits mostly inhibitors; 360,000 compounds, 0.2% hits;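 further: 0% = vehicle wells and -100% = peptide control; nearly all actives have a fitted effect of over 45% in size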
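AMA1 (3D7) with his tag at 25 nM final met compounds first, then biotinylated RON2 peptide at 25 nM; detection used donor plus acceptor beads, 10 µg/mL apiece, read by AlphaScreen after 30 min at room temperature.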
HCV inh – blocks hepatitis C virus; AID 651820; Huh7.5.1 HCVcc-Cre infection, luciferase reporter, 44 h; Potency, µM (top dose mostly 41.8 µM), inactives show at the highest dose activity change, negative = inhibition, hits mostly inhibitors; 340,000 compounds, 3.4% hits
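Luciferase read-out (15 sec integration) after a 15 min room-temperature substrate step quantifies HCVcc-Cre infection. Cells, 1,000 per well, had compound added 4 h post-plating, then virus at ~0.5 moi, and were cultured 44 h.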
Starred values were filed as active, the others as inactive; [ ] = dose if it differs, or a comment. An excerpt weighted towards active compounds, which were near 11% of everything screened. The call rests on the fitted dose curve; in most records, active means well fitted curve in the direction sought with a large enough effect; inconclusive means small, poorly fitted or top-dose-only effect, or another doubt; inactive means no such curve, though single readings can be large; an effect the other way counts as inactive or inconclusive. Unless noted, on the % scale 0 is the no-effect control and ±100 the full control effect; potency means the concentration at half of the fitted maximal effect.

Results for O=C(CC1(O)C(=O)Nc2cc(Cl)cc(Cl)c21)c1ccccc1O (stereo unspecified) ?
Pf growth 48h: -1%; Pf growth 96h: 19%; AMA1 RON2 block: 1%; HCV inh: 25µM*

How did Cc1ccc(NC(=O)CSc2nn(-c3ccc(Cl)cc3)c(=S)s2)cc1S(=O)(=O)N(C)C do in these assays?
Pf growth 48h: inconclusive; Pf growth 96h: inconclusive; AMA1 RON2 block: 41%; HCV inh: 13µM*

How did CC(/C=C/c1ccccc1)=N/NC(=O)c1nc2nc(C)cc(C)n2n1 do in these assays?
Pf growth 48h: 29%; Pf growth 96h: 58%; AMA1 RON2 block: 0%; HCV inh: 23%

Results for CC(Sc1nc(NCc2ccccc2)nc(N(C)C)n1)C(=O)Nc1ccccc1 (stereo unspecified) ?
Pf growth 48h: inconclusive; Pf growth 96h: 5.2µM*; AMA1 RON2 block: -2%; HCV inh: inconclusive

What do the screens show for `COc1ccc(CC(=O)NNC(=O)c2cnccn2)cc1`?
Pf growth 48h: 8%; Pf growth 96h: 23%; AMA1 RON2 block: 110%; HCV inh: 10%

How did CC(Oc1cccc(Cl)c1)C(=O)Nc1ccncc1 (stereo unspecified) do in these assays?
Pf growth 48h: inconclusive; Pf growth 96h: 5%; AMA1 RON2 block: -3%; HCV inh: inconclusive

What do the screens show for `COC(=O)[C@]1(C)CCC[C@@]2(C)C3CC[C@@]4(C)C[C@]3(CCC21)CC(=O)N4` (stereo partly specified)?
Pf growth 48h: 2%; Pf growth 96h: inconclusive; AMA1 RON2 block: 0%; HCV inh: 23%

What do the screens show for `CCCCNCCS(=O)(=O)NCc1ccc(OC)cc1`?
AMA1 RON2 block: -6%; HCV inh: -15%

How did O=C(NNC(=O)c1cc(-c2ccccc2)nc2ccccc12)Nc1cccc(Cl)c1 do in these assays?
Pf growth 48h: -21%; AMA1 RON2 block: 49%; HCV inh: inconclusive

How did O=C(NCc1ccc(F)cc1)C(=O)NCC1OCCCN1S(=O)(=O)c1cccs1 (stereo unspecified) do in these assays?
Pf growth 48h: -11%; Pf growth 96h: -3%; AMA1 RON2 block: -3%; HCV inh: 17%

How did CN(C)c1ccc(NC(=O)CSc2nc(N)c(C(=O)Nc3ccc(N(C)C)cc3)s2)cc1 do in these assays?
Pf growth 48h: inconclusive; Pf growth 96h: inconclusive; AMA1 RON2 block: inconclusive; HCV inh: 10µM*

Results for Cc1ccc(-c2nnn(C(C)C(=O)N3c4ccccc4CCc4ccccc43)n2)cc1 (stereo unspecified) ?
Pf growth 48h: inconclusive; Pf growth 96h: 12µM*; AMA1 RON2 block: -16%; HCV inh: inconclusive

Results for CCOc1ccc(CCNC(=O)C2CCCN(c3nn4c(=O)cc(C)nc4s3)C2)cc1OCC (stereo unspecified) ?
Pf growth 48h: inconclusive; Pf growth 96h: 0.15µM*; AMA1 RON2 block: 4%; HCV inh: inconclusive

Results for COc1cc(/C=C(/C(=O)c2cccs2)c2nc3ccccc3[nH]2)cc(OC)c1O ?
Pf growth 96h: inconclusive; AMA1 RON2 block: 39%; HCV inh: 10µM*

What do the screens show for `COc1ccc(-c2cn(-c3ccccc3)c3[n+]2CCS3)cc1`?
Pf growth 48h: 0.93µM*; Pf growth 96h: 0.1µM*; AMA1 RON2 block: 20%; HCV inh: inconclusive

How did CC(C)=CCC/C(C)=C/CNC(=O)C[C@H]1C[C@H](C(=O)N2CCCCC2)[C@@]2(CCc3ccccc3)c3[nH]c4cc(-c5ccco5)ccc4c3CCN2C1=O do in these assays?
AMA1 RON2 block: -15%; HCV inh: -15%[8.37 µM]

How did Cc1nn(CC(=O)N(C)C2(C#N)CCCCC2)c(C)c1[N+](=O)[O-] do in these assays?
Pf growth 48h: 4%; Pf growth 96h: 40%; AMA1 RON2 block: 22%; HCV inh: 1%

What do the screens show for `CCC(Oc1ccccc1)C(=O)Nc1ccccc1N1CCCCC1` (stereo unspecified)?
Pf growth 48h: -11%; Pf growth 96h: 89%; AMA1 RON2 block: 5%; HCV inh: inconclusive

Results for Cn1cccc1C(NC(=O)c1ccccc1)C(Cl)(Cl)Cl (stereo unspecified) ?
Pf growth 48h: -19%; Pf growth 96h: -7%; AMA1 RON2 block: -19%; HCV inh: 18%

Results for Cc1nc(C)c(C(=O)N2CCCC(C(=O)c3cc(F)ccc3F)C2)s1 (stereo unspecified) ?
Pf growth 48h: 25%; Pf growth 96h: 5.9µM*; AMA1 RON2 block: 12%; HCV inh: -6%

Source: PubChem
